Assay outcomes as filed in PubChem.
sEH inhibitor = inhibitors of human soluble epoxide hydrolase. P34913. recombinant human sEH enzymatic activity assay. inhibition, % at 2 µM. 91,000 compounds, 0.34% hits. AID 707; in the data active = inhibition above about 80%
Target sequence (P34913 whole entry, looked up): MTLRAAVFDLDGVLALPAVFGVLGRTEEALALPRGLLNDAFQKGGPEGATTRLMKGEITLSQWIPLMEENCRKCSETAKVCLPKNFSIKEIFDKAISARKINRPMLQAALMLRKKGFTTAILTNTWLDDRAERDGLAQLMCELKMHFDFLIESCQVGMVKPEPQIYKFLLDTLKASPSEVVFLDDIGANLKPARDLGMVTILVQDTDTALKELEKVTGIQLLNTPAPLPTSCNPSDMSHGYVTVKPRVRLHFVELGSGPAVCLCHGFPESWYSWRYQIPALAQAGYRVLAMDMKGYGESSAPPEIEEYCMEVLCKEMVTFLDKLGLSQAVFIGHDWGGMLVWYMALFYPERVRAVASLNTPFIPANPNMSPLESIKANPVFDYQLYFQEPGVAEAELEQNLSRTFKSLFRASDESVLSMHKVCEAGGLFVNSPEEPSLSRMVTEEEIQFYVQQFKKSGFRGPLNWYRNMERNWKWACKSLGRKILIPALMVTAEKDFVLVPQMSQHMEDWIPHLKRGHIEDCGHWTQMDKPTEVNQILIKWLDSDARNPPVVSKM
E-sel TNF inh = TNF alpha driven E-selectin expression inhibition | HUVEC TNFa-induced E-selectin immunofluorescence, high content | inhibition, % at 2 µM | 120,000 compounds, 0.71% hits;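 active = inhibition above the batch mean plus 3 SD, and confirmed as a hit on visual image review, cut at about 43% in these data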;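 also: 0% = TNF-stimulated DMSO wells and 100% = unstimulated control wells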
sdo1 growth = restores growth of sdo1-depleted yeast; S. cerevisiae sdo1-depleted JHY4D growth rescue, OD600 30 h; active compounds read high; pdr5 snq2 efflux-pump mutant strain; z-score at 10 µM; 140,000 compounds, 0.21% hits; AID 817;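 active = z-score above 3 at both the 24 hr and the 30 hr optical density reads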;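 also: z-score against mean and SD of all compound wells on the same plate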
F-actin modifier = cytoskeleton assembly modification | 91,000 compounds, 0.18% hits | inhibition, % at 2 µM | HUVEC TNFa F-actin phalloidin imaging, high content;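 active = inhibition above the batch mean plus 3 SD and confirmed as a hit by visual image inspection, cut at about 30% in these data, passing the limit was not always enough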
sEH activator = soluble epoxide hydrolase (human) activation. activation, % at 2 µM. 91,000 compounds, 0.04% hits. P34913. purified human sEH enzymatic activity, activator screen. AID 717; in the data active = activation above about 37%
Phagocytosis inh = inhibitors of macrophage phagocytosis; J774A.1 macrophage IgG-bead phagocytosis, imaging; inhibition, % at 5 µM; 110,000 compounds, 0.07% hits;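 active = inhibition above the mean of the plate negative controls plus 5 SD, cut at about 13% in these data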;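 also: phagocytic index as fraction of beads internalized from green versus red external bead signal; plate controls were DMSO negative control for no effect and cytochalasin-D positive control for full effect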
Numbers without * were called inactive; . = not tested or not shown. Hits are enriched below; roughly 0.96% of the tested compounds scored in any of these assays.

SMILES	sEH inhibitor	E-sel TNF inh	sdo1 growth	F-actin modifier	sEH activator	Phagocytosis inh
CCOC(=O)c1cnn(-c2ncnc3c2cnn3Cc2ccccc2)c1N	-1.4	3.3	.	31.2	-0.7	.
COc1ccc(C)cc1NC(=O)c1cnc2sccn2c1=O	.	.	.	.	.	0.9
COc1cccc(-n2c(SC3CCOC3=O)nc3ccccc3c2=O)c1 (stereo unspecified)	4.3	95.7*	0.65	2.9	-5.0	.
O=C(NCN1C(=O)C2C3C=CC(C3)C2C1=O)Nc1cccnc1 (stereo unspecified)	-12.4	.	0.5	-7.0	12.6	-1.0
COCC(C)NC(=O)CCS(=O)(=O)c1nc(-c2ccc(OC)cc2)cc(C(F)(F)F)n1 (stereo unspecified)	.	82.6*	-1	.	.	-1.3
Nc1nncn1C(=O)CCCOc1ccc(Cl)cc1Cl	.	-13.4	-0.34	.	.	-1.3
COc1ccc(-c2ccc(C(=S)N3CCN(C(C)=O)CC3)o2)cc1	-11.3	64.3*	-0.1	-5.1	10.7	-0.1
COc1ccc2[nH]c(=O)c(CN(C)C(=O)c3ccncc3)cc2c1	.	.	-0.36	22.0	.	-1.5
N#CC1=C2SCC(O)(c3ccccc3)N2C(=O)CC1c1ccccc1F (stereo unspecified)	4.9	9.4	-1.53	0.2	-3.0	1.8
Cc1ccccc1N1CC(O)(c2ccccc2)[N+]2=C1SCC2 (stereo unspecified)	.	12.4	0.77	.	.	6.2
COc1ccc2[nH]c(=O)c(CN(C(=O)c3ccncc3)C(C)C)cc2c1	2.7	4.4	0.78	48.4*	-1.3	-1.2
Cc1ccc(-n2ncc3c(NCc4ccc5c(c4)OCO5)ncnc32)c(C)c1	.	11.7	14.1*	12.6	.	.
CCc1cccc(NC(=O)NC2CCCCC2)c1	94.2*	-42.1	-0.35	.	-94.0	1.3
CC1(C)Cc2c(sc(NC(=O)C(C)(C)C)c2C#N)C(C)(C)N1	-0.7	-20.1	1.73	76.2*	5.1	.
COC(=O)c1cc2sccc2n1Cc1nc(-c2cccc(Cl)c2)oc1C	-1.6	.	-1.61	-16.9	2.2	-0.5
O=C1CSc2ccc(C(=O)NCCC3=CCCCC3)cc2N1	82.4*	-10.6	-0.67	-10.4	-82.6	.
CCC(=O)NCc1nc2ccccc2n1Cc1ccccc1F	-16.3	65.3*	-0.58	-38.7	14.8	-3.2
CCOc1ccc2nc(NCCCNS(=O)(=O)c3ccccc3)c(C#N)cc2c1	-25.2	14.7	-1.6	-4.6	25.4	-2.7
CCOc1cc(/C=N/NC(=O)CNc2ccc(C)cc2)ccc1OC(=O)c1ccccc1	-22.0	12.1	0.41	-13.3	22.2	174.5*
CN1c2ccccc2C2(C)CCCC3=Cc4cc([N+](=O)[O-])cc([N+](=O)[O-])c4OC312 (stereo unspecified)	.	-6.5	-0.52	.	.	-12.3
O=C(CCc1ccccc1)Nc1nnc(-c2ccccn2)o1	.	.	0.47	.	.	0.5
O=C(NCCc1c[nH]c2ccccc12)C1CCC(Cn2c(=S)[nH]c3ccccc3c2=O)CC1 (stereo unspecified)	94.8*	-6.3	0.27	-5.0	-94.7	-1.0
CC(C)NC(=S)NCc1cccnc1	.	52.7	1.56	.	.	-6.0
O=C(NCc1ccc2c(c1)OCO2)c1ccccn1	-12.0	3.4	0.48	-17.8	10.2	.
CCOC(=O)C1=NN(c2ccccc2C)C2=NC(C)=C(C(=O)OC)C(c3cccc(OC)c3)N12 (stereo unspecified)	.	.	-0.86	.	.	-1.1
SMILES	sEH inhibitor	E-sel TNF inh	sdo1 growth	F-actin modifier	sEH activator	Phagocytosis inh
CC(C)c1ccc(/C=C(\c2nc3ccccc3[nH]2)S(=O)(=O)c2ccccc2)cc1	.	24.3	-1.77	.	.	0.1
O=C(CN1CCN(Cc2ccccc2Cl)C1=O)NCc1ccco1	4.9	63.5*	0.09	11.1	-3.7	-0.6
CN(C)c1ccc(N/C=C/C(=O)c2ccco2)cc1	-17.5	.	1.48	-3.6	17.8	178.6*
O=C(c1ccco1)N1CCN(S(=O)(=O)c2ccc(S(=O)(=O)NC3CCCCC3)cc2)CC1	-15.8	-3.0	0.3	8.2	15.1	-0.6
O=C(Nc1ccc(F)cc1)C1CCN(S(=O)(=O)c2cccs2)CC1	.	18.2	.	.	.	.
O=C(NCN1C(=O)C2C3C=CC(C3)C2C1=O)Nc1nncs1 (stereo unspecified)	-2.2	99.9*	-0.1	0.3	5.0	.
Cc1cc([N+](=O)[O-])nn1CCCC(=O)Nc1sc2c(c1C(N)=O)CCCC2	.	-4.9	-1.98	.	.	1.8
CCN(CC)CCNC(=O)CS(=O)Cc1nc(-c2ccc(Cl)cc2)oc1C (stereo unspecified)	-1.3	.	0.94	.	3.2	.
c1ccc(-n2c(-c3ccncc3)nnc2N2CCOCC2)cc1	-12.5	60.2*	0.42	5.7	12.1	-0.3
